From the supplement of paper PMC11732987, “Enantioselective OTUD7B fragment discovery through chemoproteomics screening and high-throughput optimisation” (Communications Chemistry, 2025)

What was measured:
Experiment in all cases: log2 ratio of Biotin-Ahx-Ub-VS probe labelling (fragment/DMSO); higher = less target engagement (more negative = stronger competition), active = hit call of the paper (q ≤ 0.05, log2 ratio ≤ -1)
Settings in all cases: compound concentration: 200 uM; treatment time: 3 h
[1] = target: USP34 (UniProt Q70CQ2)
USP34, sequence (Q70CQ2 whole entry, the tested form may be a part): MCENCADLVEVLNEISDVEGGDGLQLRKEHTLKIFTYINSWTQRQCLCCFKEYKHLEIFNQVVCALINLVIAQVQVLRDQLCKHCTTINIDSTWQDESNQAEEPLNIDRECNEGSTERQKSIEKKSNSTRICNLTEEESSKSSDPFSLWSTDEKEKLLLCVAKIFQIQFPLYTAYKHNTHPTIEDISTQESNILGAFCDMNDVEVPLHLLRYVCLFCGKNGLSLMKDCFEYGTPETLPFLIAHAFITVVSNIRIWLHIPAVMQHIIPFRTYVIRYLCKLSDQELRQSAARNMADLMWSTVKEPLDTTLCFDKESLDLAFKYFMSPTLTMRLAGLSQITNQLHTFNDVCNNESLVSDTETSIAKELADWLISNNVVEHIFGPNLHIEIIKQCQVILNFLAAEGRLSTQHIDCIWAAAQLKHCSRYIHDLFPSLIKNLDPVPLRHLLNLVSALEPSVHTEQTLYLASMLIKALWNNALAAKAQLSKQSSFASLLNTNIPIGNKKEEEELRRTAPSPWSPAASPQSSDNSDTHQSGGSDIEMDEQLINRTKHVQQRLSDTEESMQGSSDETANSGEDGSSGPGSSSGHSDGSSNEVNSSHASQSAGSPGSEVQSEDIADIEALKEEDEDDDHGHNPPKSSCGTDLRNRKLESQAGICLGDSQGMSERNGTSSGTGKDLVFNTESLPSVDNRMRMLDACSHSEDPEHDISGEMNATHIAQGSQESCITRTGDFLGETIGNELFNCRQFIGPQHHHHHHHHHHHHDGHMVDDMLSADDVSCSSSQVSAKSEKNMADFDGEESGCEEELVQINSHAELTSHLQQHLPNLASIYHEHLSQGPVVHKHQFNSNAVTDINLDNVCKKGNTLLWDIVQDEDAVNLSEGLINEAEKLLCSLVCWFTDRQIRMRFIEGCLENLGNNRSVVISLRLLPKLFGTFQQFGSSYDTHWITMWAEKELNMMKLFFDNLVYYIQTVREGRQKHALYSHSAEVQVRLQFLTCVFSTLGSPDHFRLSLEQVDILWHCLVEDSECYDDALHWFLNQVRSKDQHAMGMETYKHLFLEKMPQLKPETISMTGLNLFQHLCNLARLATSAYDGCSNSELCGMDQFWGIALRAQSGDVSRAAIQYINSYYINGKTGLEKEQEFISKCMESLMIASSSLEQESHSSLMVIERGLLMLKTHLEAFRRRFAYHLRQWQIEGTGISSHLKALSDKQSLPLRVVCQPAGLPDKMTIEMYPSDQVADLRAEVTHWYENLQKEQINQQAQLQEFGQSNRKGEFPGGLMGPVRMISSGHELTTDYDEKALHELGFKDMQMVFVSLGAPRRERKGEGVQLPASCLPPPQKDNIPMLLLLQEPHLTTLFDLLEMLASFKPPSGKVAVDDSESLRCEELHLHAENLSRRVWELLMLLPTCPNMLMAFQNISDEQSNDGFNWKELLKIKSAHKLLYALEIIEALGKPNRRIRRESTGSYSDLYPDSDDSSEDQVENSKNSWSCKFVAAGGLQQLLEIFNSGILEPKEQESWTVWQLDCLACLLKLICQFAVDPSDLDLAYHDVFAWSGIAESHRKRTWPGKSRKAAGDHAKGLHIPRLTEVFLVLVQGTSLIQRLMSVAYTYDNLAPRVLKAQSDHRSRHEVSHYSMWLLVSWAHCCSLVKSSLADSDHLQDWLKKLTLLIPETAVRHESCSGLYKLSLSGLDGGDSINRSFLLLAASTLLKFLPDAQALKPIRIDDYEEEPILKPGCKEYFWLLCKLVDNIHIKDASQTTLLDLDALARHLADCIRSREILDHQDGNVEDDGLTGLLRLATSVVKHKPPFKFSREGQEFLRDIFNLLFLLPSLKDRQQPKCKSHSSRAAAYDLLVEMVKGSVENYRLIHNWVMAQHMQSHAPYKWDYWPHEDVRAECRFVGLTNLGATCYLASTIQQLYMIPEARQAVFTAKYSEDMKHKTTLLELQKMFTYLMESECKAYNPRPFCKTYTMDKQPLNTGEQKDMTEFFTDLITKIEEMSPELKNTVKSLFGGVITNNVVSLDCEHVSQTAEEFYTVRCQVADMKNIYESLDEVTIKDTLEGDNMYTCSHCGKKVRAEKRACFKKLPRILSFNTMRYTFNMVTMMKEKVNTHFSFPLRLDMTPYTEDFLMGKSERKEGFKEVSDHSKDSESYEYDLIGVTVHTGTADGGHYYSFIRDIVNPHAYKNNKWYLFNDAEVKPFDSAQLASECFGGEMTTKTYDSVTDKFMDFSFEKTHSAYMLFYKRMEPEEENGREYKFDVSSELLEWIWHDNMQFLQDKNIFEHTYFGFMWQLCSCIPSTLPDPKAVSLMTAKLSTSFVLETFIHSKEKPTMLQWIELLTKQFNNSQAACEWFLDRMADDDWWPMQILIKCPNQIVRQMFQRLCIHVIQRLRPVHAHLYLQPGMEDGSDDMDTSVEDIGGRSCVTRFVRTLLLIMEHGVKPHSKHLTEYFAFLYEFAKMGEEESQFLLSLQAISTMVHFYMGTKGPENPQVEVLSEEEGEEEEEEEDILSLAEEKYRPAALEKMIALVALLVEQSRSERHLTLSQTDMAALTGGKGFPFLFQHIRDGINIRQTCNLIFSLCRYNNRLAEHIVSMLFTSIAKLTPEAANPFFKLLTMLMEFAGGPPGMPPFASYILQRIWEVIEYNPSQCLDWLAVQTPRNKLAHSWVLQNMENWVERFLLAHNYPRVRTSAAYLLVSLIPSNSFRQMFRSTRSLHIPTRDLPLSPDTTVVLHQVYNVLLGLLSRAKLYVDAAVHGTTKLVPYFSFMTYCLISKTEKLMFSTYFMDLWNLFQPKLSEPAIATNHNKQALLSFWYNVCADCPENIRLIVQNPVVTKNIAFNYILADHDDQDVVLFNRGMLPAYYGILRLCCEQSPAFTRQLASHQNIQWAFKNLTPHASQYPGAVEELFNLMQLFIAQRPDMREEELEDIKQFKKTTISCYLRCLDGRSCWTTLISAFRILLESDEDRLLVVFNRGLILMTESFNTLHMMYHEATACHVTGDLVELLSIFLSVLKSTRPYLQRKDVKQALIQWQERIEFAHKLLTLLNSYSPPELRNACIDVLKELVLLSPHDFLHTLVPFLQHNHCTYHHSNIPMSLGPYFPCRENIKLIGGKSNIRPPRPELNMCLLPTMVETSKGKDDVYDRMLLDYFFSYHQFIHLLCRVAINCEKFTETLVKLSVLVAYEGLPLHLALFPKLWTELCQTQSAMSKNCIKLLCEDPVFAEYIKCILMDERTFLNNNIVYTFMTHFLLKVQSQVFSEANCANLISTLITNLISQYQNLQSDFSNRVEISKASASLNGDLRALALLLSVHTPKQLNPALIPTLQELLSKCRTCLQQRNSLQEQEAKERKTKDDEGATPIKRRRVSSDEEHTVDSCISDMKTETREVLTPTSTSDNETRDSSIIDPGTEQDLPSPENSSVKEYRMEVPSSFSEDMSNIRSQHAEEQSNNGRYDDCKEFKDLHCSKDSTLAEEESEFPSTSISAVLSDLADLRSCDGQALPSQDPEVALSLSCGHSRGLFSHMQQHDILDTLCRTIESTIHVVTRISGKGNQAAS
Summary of the method: (§1)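 HEK293T lysate, 495 µg per sample in Tris/CHAPS/IGEPAL buffer with protease inhibitors, was treated in triplicate with fragment at 200 µM or vehicle for 3 h and then with Biotin-Ahx-Ub-VS at 0.5 µM final for 1 h. Labelled DUBs were NeutrAvidin-enriched, digested with LysC and trypsin, and run by diaPASEF LC-MS/MS. Spectronaut label-free quantities were global-median-normalised, and values are average log2 fragment/vehicle ratios by unpaired t-test on proteins with ≥2 unique peptides.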

[2] = target: T1, USP36 (UniProt Q9P275)
T1 sequence (whole entry): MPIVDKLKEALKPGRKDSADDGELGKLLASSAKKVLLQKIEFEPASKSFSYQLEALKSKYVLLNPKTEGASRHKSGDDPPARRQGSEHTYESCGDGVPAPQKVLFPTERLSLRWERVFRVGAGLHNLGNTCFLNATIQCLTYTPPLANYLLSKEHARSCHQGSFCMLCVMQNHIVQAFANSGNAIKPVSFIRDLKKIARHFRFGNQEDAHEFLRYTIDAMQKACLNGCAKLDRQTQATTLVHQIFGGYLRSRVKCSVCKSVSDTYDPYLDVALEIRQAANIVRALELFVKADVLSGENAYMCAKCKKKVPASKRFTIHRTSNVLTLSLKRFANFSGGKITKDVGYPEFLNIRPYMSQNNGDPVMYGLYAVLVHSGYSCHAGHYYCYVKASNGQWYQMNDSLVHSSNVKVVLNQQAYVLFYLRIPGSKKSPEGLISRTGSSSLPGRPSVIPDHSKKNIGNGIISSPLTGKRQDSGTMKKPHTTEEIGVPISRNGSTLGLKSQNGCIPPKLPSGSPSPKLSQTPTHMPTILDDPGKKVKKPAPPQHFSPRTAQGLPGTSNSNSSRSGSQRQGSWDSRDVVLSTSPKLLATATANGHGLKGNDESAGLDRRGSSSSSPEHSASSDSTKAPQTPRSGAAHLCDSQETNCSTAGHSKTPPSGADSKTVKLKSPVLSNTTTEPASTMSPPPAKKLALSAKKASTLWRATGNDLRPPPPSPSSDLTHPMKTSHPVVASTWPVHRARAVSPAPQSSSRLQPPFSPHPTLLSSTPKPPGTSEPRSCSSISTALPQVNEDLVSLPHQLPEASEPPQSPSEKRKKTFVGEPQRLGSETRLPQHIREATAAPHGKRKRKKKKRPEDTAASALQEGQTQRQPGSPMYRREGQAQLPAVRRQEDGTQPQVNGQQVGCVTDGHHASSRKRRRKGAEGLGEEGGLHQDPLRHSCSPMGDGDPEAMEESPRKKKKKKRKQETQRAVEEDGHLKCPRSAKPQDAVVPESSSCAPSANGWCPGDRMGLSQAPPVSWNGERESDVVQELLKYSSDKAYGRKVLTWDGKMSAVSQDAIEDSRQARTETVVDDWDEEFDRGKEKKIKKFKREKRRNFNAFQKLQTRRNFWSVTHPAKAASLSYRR
Summary of the method: as §1

[3] = target: T2, USP38 (UniProt Q8NB14)
T2 sequence (whole entry): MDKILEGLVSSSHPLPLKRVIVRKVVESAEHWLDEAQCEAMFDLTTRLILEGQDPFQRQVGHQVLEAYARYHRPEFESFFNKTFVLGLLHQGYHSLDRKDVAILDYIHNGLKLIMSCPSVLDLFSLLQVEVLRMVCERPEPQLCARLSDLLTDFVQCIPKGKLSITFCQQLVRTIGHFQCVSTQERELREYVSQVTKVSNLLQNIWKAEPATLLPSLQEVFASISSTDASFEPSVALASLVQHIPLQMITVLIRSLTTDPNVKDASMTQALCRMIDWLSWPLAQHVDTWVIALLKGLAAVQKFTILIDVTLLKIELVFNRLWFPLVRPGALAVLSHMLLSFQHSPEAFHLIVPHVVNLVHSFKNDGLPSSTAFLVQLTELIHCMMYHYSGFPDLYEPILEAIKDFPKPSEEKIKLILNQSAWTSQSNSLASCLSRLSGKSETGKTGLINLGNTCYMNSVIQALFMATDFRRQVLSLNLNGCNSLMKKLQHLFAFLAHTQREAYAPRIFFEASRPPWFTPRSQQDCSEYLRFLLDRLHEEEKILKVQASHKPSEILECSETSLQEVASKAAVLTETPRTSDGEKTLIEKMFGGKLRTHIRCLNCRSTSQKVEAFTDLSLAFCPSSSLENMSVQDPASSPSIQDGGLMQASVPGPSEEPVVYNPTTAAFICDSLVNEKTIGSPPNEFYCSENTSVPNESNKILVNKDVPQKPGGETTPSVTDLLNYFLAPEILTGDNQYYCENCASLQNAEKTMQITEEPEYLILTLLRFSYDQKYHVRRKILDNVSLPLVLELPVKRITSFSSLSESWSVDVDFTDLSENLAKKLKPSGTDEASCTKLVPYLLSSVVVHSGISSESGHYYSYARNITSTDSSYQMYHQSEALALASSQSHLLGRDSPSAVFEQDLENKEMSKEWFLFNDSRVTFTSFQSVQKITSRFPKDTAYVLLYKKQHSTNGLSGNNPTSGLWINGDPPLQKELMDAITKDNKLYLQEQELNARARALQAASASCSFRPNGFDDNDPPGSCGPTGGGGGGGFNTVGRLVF
Summary of the method: as §1

[4] = target: T3, USP39 (UniProt Q53GS9)
T3 sequence (whole entry): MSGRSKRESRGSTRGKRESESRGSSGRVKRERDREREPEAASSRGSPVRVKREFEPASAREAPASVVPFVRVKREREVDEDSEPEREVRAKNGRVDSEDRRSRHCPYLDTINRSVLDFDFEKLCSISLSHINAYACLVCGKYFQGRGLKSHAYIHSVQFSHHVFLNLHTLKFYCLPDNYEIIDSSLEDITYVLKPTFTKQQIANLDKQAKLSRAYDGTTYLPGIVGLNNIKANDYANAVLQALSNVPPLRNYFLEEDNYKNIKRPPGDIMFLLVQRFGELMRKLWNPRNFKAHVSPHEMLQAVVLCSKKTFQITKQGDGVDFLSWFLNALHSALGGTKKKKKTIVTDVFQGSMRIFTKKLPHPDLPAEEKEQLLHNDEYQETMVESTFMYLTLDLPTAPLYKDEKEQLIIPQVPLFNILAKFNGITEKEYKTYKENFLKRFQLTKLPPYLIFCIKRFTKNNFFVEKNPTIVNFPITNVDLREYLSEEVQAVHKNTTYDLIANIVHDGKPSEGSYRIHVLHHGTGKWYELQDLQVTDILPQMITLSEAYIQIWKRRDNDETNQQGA
Summary of the method: as §1

[5] = target: T4, USP4 (UniProt Q13107)
T4 sequence (whole entry): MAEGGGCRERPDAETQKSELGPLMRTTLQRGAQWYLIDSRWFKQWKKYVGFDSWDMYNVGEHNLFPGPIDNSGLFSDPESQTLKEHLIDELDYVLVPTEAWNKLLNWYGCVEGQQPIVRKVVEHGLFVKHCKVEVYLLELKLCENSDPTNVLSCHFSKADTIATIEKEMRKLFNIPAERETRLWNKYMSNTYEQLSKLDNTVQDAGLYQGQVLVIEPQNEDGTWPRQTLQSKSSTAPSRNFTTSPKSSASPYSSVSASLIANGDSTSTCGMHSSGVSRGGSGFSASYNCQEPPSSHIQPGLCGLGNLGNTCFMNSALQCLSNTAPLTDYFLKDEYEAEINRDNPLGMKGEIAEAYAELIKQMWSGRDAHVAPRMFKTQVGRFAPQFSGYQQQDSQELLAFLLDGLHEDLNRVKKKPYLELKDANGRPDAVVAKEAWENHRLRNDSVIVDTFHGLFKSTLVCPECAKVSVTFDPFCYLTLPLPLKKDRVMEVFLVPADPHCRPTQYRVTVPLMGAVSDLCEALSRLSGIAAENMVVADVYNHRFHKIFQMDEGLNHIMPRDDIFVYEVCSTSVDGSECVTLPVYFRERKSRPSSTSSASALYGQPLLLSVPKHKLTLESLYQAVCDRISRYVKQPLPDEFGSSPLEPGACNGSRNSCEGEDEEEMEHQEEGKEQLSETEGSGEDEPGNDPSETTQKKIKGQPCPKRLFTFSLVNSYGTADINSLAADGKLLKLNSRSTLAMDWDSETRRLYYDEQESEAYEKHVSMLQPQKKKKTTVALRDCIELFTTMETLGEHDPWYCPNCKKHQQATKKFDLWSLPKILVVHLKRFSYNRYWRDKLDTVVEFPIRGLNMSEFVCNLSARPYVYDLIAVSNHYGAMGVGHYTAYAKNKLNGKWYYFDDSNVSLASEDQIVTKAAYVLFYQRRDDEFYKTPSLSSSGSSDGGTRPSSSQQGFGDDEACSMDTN
Summary of the method: as §1

Measured: log2 ratio of Biotin-Ahx-Ub-VS probe labelling

O=C(CCl)N1CCOCCC1c1ccccc1 (stereo not given)
inactive: [1] 0.169 | [2] 0.192 | [3] 0.104 | [4] 0.0858 | [5] -0.196
